The campaign covered roughly 190,000 compounds. About 3,100 (1.6%) were called active. Rule as the data show it: active = fold change above about 3.3; inconclusive = no clear call, values can overlap the other calls; inactive = below that. The entries come from a sample that favours actives as a whole.

The nature of this assay: NF-kB upregulation, human neuronal cells – cell-based, HTS, primary screen (AID 1239). Particulars: NF-kB reporter expression, at 12.5 µM, hits give high values.
For the compound `Cc1ccc(NC(=S)NC(=O)c2ccc(-c3ccccc3)cc2)c(C)c1`, the fold change was 1.18 (inactive).
With `CC(C)(C)NS(=O)(=O)c1ccc(NC(=O)NC2CCCCC2)cc1` the figure was 0.89 (inactive); with `O=C(O)Cc1sc(-c2ccc(C(=O)O)cc2)nc1-c1ccccc1`, 1.21 (inactive); with `O=C(/C=C/c1ccc(Cl)cc1)Nc1ccc(S(=O)(=O)Nc2ncccn2)cc1`, 0.93 (inactive).
Then `COc1ccc(-c2csc(Nc3ccccn3)n2)cc1`, with 7.56 (active).
Then `Cc1nn(-c2ccc([N+](=O)[O-])cc2)c(N)c1-c1ccccc1`, with 6.64 (active).
Take `S=c1[nH]nc(/C=C/c2ccccc2)o1`: the fold change is 1.12 (inactive).
As to `CCN(CC(=O)NCCc1ccccc1)S(=O)(=O)c1ccccc1`, the fold change was 1.36 (inactive).
Then `CC1CCCN(c2ccc(C(=O)NCCc3ccccc3)cn2)C1` (stereo not drawn), with 4.24 (active).
Then `O=C(/C=C/c1ccc2c(c1)OCO2)NCc1cn2cc(Cl)ccc2n1`, with 1.09 (inactive); and `COc1ccc(-c2noc(-c3ccc(C)cc3)n2)cc1`, with 5.86 (active).
With `Cn1nnnc1SCC(=O)Nc1nc2ccccc2s1` the figure was 1.74 (inactive).
Take `Cc1ccccc1NCC(=O)N/N=C\c1ccc([N+](=O)[O-])s1`: the fold change is 0.63 (inactive).
Then `Cc1cc(Br)ccc1NC(=O)C1CCCO1` (stereo not drawn), with 1.18 (inactive); and `Cc1nc(-c2ccccc2)sc1C(=O)/C=C/N(C)C`, with 1.77 (inactive); and `COc1ccc2nc(Nc3nc(-c4ccncc4)cs3)sc2c1`, with 1.6 (inactive).
Then `O=C(CCc1nnc(CCCCc2ccccc2)o1)NC(c1cccnc1)C(F)(F)F` (stereo not drawn), with 0.86 (inactive); and `CC1=NN(c2ccccc2)C(=O)C1C(=O)c1ccc([N+](=O)[O-])cc1` (stereo not drawn), with 0.91 (inactive); and `CCN(C(=O)c1ccc(Br)cc1)c1ccccc1`, with 1.19 (inactive).
Consider `C/C(=N/O)c1ccc(N2C(=O)C3C4C=CC(C3C2=O)C2C3C(=O)N(c5ccc(/C(C)=N/O)cc5)C(=O)C3C42)cc1` (stereo not drawn), for which the fold change was 1.33 (inactive).
Then `CSc1ccc(/C=N/NC(=O)c2cccc(Cl)c2)cc1`, with 3.71 (active); and `Cc1ccc(NC(=S)NCc2ccccc2Cl)c(C)c1`, with 0.92 (inactive); and `O=c1[nH]c(CCl)nc2cc(-c3ccc(Cl)cc3)sc12`, with 4.29 (active).
With `O=c1[nH]c2cccnc2n(CCNc2ncc(C(F)(F)F)cc2Cl)c1=O` the figure was 1.12 (inactive).
Then `COc1ccc(C2=NOC3(CC(=O)N(c4ccc(C)cc4)C3=O)C2)cc1` (stereo not drawn), with 0.77 (inactive); and `Cc1cccc(C)c1Nc1nnc(SCC(=O)Nc2sccc2C#N)s1`, with 1.08 (inactive); and `O=C(O)/C=C/c1cn(Cc2ccccc2)nc1-c1cccs1`, with 1.06 (inactive).
Regarding `O=C(Cc1ccccc1)NC(=S)Nc1ccc(N2CCCCC2)cc1`, the fold change was 1.04 (inactive).

Source of the values: PubChem BioAssay AID1239 (SRMLSC, 2008).
